TrxR1 inh – qHTS Assay for Inhibitors of Mammalian Selenoprotein Thioredoxin Reductase 1 (TrxR1): qHTS; Thioredoxin reductase 1, cytoplasmic (Rattus norvegicus), O89049; recombinant rTrxR1, NADPH fluorescence consumption, selenite substrate; Potency, µM (titrated, usually from 114 µM), inactives show at the top dose activity change, negative = inhibition, hits mostly inhibitors; 1% of 390,000 active; AID 588453, 2011; also: potency is read from the fitted curve at half-maximal effect; nearly all actives have a fitted effect of over 65% in size
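Rat TrxR1 (90 nM in the dispensed reagent) was pre-reduced with 400 uM NADPH for 5 min at room temperature, then incubated with compound for 15 min. After 400 uM selenite was added, NADPH fluorescence (Ex 340/Em 450 nm) was followed for 8 min.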
GLS inh – qHTS for Inhibitors of Glutaminase (GLS) | GLS enzymatic activity, qHTS titration | Potency, µM (doses to about 45.5 µM), inactives show at the highest dose activity change, negative = inhibition, most hits filed as inhibitors | 0.21% of 410,000 active | AID 624170, 2012; also: potency is read from the fitted curve at half-maximal effect
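Two-point fluorescence kinetic (t0, 30 min RT) for hKGA; glutamate detected via glutamate oxidase–HRP–Amplex Red. Substrate: 1 mM L-glutamine solution; buffer 45 mM KH2PO4, pH 8.2.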
TrxR1 substrate – qHTS Assay for Substrates of Mammalian Selenoprotein Thioredoxin Reductase 1 (TrxR1): qHTS; Thioredoxin reductase 1, cytoplasmic (Rattus norvegicus), O89049; purified TrxR1 substrate turnover, NADPH consumption readout; Potency, µM (doses to about 114 µM), inactives show at the top dose activity change, negative = substrate turnover; 0.01% of 390,000 active; also: potency is read from the fitted curve at half-maximal effect; nearly all actives have a fitted effect of over 50% in size
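Rat TrxR1, dispensed at 90 nM, was prereduced with 400 uM NADPH (final) for 5 min at ~22 deg C, then incubated with compound 15 min before 400 uM selenite. A first-read NADPH fluorescence drop versus no-compound background flagged substrates.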
PKM2 activator – qHTS Assay for Activators of Human Muscle isoform 2 Pyruvate Kinase | Pyruvate kinase PKM (Homo sapiens), P14618 | Potency, µM (doses to about 57.5 µM), for inactives: top-dose activation, most hits filed as activators | AID 1631, 2009 | 0.34% of 260,000 active | purified PKM2, Kinase-Glo ATP luminescence, activation; response scale: 0% is enzyme alone, no compound; also: potency is read from the fitted curve at half-maximal effect; nearly all actives have a fitted effect of over 55% in size
Target sequence (P14618 whole entry, looked up, canonical isoform): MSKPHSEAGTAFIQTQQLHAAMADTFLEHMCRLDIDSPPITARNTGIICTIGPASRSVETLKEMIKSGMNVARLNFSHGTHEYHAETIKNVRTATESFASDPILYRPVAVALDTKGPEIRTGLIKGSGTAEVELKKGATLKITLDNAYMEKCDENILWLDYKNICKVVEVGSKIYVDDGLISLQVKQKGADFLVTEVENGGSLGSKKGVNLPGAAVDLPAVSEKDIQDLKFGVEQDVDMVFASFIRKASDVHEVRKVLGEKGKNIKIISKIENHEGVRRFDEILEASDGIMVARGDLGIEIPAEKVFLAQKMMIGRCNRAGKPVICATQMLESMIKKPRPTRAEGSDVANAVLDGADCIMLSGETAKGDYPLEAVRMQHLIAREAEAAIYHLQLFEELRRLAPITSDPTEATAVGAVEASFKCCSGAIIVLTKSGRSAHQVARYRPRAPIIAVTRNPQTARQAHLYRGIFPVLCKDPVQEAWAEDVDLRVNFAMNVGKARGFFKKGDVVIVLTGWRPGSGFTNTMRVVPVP
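Purified hPK-M2 (>95%) run at intermediate activity with 0.1 mM ADP and 0.5 mM PEP in 50 mM imidazole pH 7.2, KCl, MgCl2; 1 h room temperature. ATP formed read by Kinase-Glo luminescence; normalized to uninhibited and no-enzyme controls.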
LDHA block – qHTS assay for inhibitors of human lactate dehydrogenase. purified LDHA, NADH/diaphorase-resazurin fluorescence; stronger effect = lower value. activity change, % (values are at about 110 or 230 µM). 0.15% of 480,000 active. AID 1347041, 2019; in the data active = activity change below about -30%; inconclusive = mostly about -25% to -30%;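 also: plate controls were DMSO wells for no effect and wells without enzyme for full effect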
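LDH5 2 nM; NADH 0.06 mM, pyruvate 0.2 mM; 200 mM Tris pH 7.4, EDTA, Tween-20; 5 min RT. Detection: diaphorase 0.133 mg/mL + resazurin 37 µM, fluorescence ex540/em590 at 0 and 20 min; normalized to enzyme-free and DMSO wells.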
mIDH1 inhibitor – qHTS for Inhibitors of mutant isocitrate dehydrogenase 1 (IDH1): qHTS | Isocitrate dehydrogenase [NADP] cytoplasmic (Homo sapiens), O75874 | IDH1-R132H enzyme, NADPH consumption, diaphorase/resazurin fluorescence | Potency, µM (highest dose often 76.6 µM), for inactives: at the top dose activity change, negative = inhibition, most hits filed as inhibitors | 0.093% of 390,000 active; also: potency is read from the fitted curve at half-maximal effect; nearly all actives have a fitted effect of over 65% in size
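IDH1-R132H (0.5 ug/mL dispensed) in pH 7.5 Tris buffer was preincubated 30 min with compound, then given a substrate mix of 0.016 mM NADPH and 2 mM alpha-KG for 80 min at room temperature; remaining NADPH was read by diaphorase/resazurin fluorescence.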
* hit, by the source's call; [ ] = dose if it differs, or a comment. Shown are actives, neighbours in structure and some others; about 1.4% of the full set was active somewhere. Unless noted, calls follow the shape of the dose curve; as a rule, active = well fitted curve in the direction sought with a large enough effect; inconclusive = small, poorly fitted or top-dose-only effect, or another doubt; inactive = no such curve, though single readings can be large; an effect the other way counts as inactive or inconclusive. Unless noted, % is scaled to controls: 0 for no effect and ±100 for the full control effect.

`Cc1[nH]c2ccccc2c1C(=O)C(C)Sc1nnc(CCC(N)=O)n1C1CC1` (stereo not given) gave LDHA block -4.6.
Screening O=C1CCCC2(O)C1C(c1cccc(Br)c1)NC(=O)N2Cc1ccccc1 (stereo not given) returned TrxR1 inh 15.8µM*, GLS inh 1.3%, TrxR1 substrate 10.8%, PKM2 activator -10.8%, LDHA block 0.4 and mIDH1 inhibitor 13.7%.
`Cc1ccc(CNC(=O)[C@H](Cc2ccccc2)NC(=O)c2cccs2)n1C` gave LDHA block -5.9.
COc1ccccc1S(=O)Cc1ccc(C(=O)NCCc2ccc(Cl)cc2)o1 (stereo not given) was read as TrxR1 inh 17.8µM*, GLS inh -2.5%, TrxR1 substrate 1.8%, PKM2 activator 2.6%, LDHA block -0.7 and mIDH1 inhibitor 13.7%.
For O/N=C1\CCCCC1c1nccc2ccccc12 (stereo not given) the results were LDHA block 1.9.
For c1ccc2c(c1)ncn2Cc1nnc2sc(-c3ccc4c(c3)OCO4)nn12 the results were TrxR1 inh -7.5%[57.1 µM], GLS inh -24.6%, TrxR1 substrate 14.5%[57.1 µM], PKM2 activator 11.2µM*, LDHA block 0.8 and mIDH1 inhibitor 2.5%.
For O=C1CCCC2=C1C(c1ccccc1Cl)CC(=O)N2c1ccc(F)cc1F (stereo not given) the results were LDHA block 4.3.
COC(=O)c1cccc(COC(=O)c2cc(C(C)=O)c[nH]2)c1 was read as LDHA block -1.0.
`O=C(C1CCCN(Cc2cccnc2)C1)N1CCCCC1` (stereo not given) gave TrxR1 inh 6.5%[57.1 µM], GLS inh 6.3%, TrxR1 substrate 8.7%[57.1 µM], PKM2 activator -4.8%, LDHA block -36.1* and mIDH1 inhibitor 6.7%.
For O=C(Cn1nc(-c2cccs2)c2ccccc2c1=O)NCCc1ccc(F)cc1 the results were LDHA block -0.4.
COc1cc(CN(C(=O)c2ccc3c(c2)NC(=O)CO3)C2CC2)ccc1OC(F)F was read as LDHA block -0.8.
CCOc1ccc(NC(=O)Cc2cccc3ccccc23)c2cccnc12 was read as LDHA block 61.4.
For CN(C)c1cc(NC(=O)CNC(C)(C)C)c(O)c2c1C[C@@H]1C[C@H]3[C@H](N(C)C)C(=O)C(C(N)=O)=C(O)[C@@]3(O)C(=O)C1=C2O the results were GLS inh 6.31µM*.
For O=C1/C(=C/c2cccnc2)Oc2cc(OS(=O)(=O)c3ccc(F)cc3)ccc21 the results were TrxR1 inh 8.1%, GLS inh -3.2%, TrxR1 substrate 10.7%[57.1 µM], PKM2 activator -1.0%, LDHA block -10.2 and mIDH1 inhibitor inconclusive.
`O=C(NCS(=O)(=O)c1ccccc1)c1ccccc1` gave TrxR1 inh 44.7µM*, GLS inh 4.7%, TrxR1 substrate 4.1%, PKM2 activator -4.6%, LDHA block -1.1 and mIDH1 inhibitor 2.6%.
`COc1cc2c(NC3CCN(C)CC3)nc(N3CCCN(C)CC3)nc2cc1OCC1CCCNC1` (stereo not given) gave TrxR1 inh 31.6µM*, TrxR1 substrate 58.2% and LDHA block 9.0.
Screening O=C(NNC(=S)NCc1ccccc1)c1ccc2ccccc2c1 returned LDHA block 6.2.
For COc1ccc(NC(=O)Cn2nc(-c3ccc(C)cc3)c3ccccc3c2=O)cc1 the results were LDHA block -4.4.
For NC(=O)CC(NC(=O)Cc1ccc(Cl)cc1)c1ccc(NCC2CC2)c([N+](=O)[O-])c1 (stereo not given) the results were TrxR1 inh -15.6%, GLS inh -7.1%, TrxR1 substrate -10.5%, PKM2 activator 21.2%, LDHA block 0.1 and mIDH1 inhibitor 16.3%.
Cc1ccc(C(=O)NNC(=O)c2ccc(S(=O)(=O)N3CCCCC3)cc2)cc1 was read as TrxR1 inh 21.6%, GLS inh 1.7%, TrxR1 substrate 10.8%, LDHA block -31.9* and mIDH1 inhibitor -0.7%.
`CC(=O)Nc1ccc(/C=N/NC(=O)c2cc(-c3ccco3)nc3ccccc23)cc1` gave TrxR1 inh -11.8%, GLS inh -17.0%, TrxR1 substrate 13.1%, PKM2 activator 6.9%, LDHA block -14.4 and mIDH1 inhibitor 1.1%.
For COc1ccc2c(c1)CCc1c(C(=O)N3CCOCC3)noc1-2 the results were TrxR1 inh 20µM*, GLS inh -6.9%, TrxR1 substrate -1.9%, PKM2 activator -9.8%, LDHA block 9.3 and mIDH1 inhibitor 0.8%.
Screening O=C1CCC(C(=O)N2CCSCC2)CN1Cc1ccc(Cl)cc1 (stereo not given) returned TrxR1 inh 44.7µM*, GLS inh 6.1%, TrxR1 substrate -7.6%, LDHA block -11.2 and mIDH1 inhibitor 3.1%.
Screening COc1ccc(C(=O)/C=C/C(=O)N(CC(=O)NC2CCCCC2)CC2CCCO2)c(O)c1 (stereo not given) returned TrxR1 inh 1.26µM*, GLS inh -18.4%, TrxR1 substrate -14.4%, PKM2 activator 7.94µM*, LDHA block -0.1 and mIDH1 inhibitor -3.9%.
For Nn1c(SCC(=O)N2CCCCCC2)nnc1-c1cccs1 the results were LDHA block 8.0.
COc1cc(C2C3CCCCC3(O)CCN2Cc2ccc(Cl)cc2)ccc1O (stereo not given) was read as LDHA block 2.1.
CC1(C)CC(=O)C2=C(C1)NC(SCC(=O)Nc1ccccc1)=C(C#N)C2c1ccco1 (stereo not given) was read as TrxR1 inh 0.1%[11.4 µM], GLS inh -15.2%, TrxR1 substrate 1.6%[57.1 µM], PKM2 activator 6.8%, LDHA block 0.7 and mIDH1 inhibitor -5.5%.
Cc1ccc(CN(C)C(=O)c2cc(-c3cccnc3)nc3ccccc23)o1 was read as LDHA block -0.6.
Screening CCc1ccc2[nH]c(=O)c(C3C(C#N)=C(N)Oc4c3ccc3cccnc43)cc2c1 (stereo not given) returned TrxR1 inh 44.7µM*, GLS inh 38.1%, TrxR1 substrate 12.1%, PKM2 activator 9.4%, LDHA block 6.8 and mIDH1 inhibitor -19.8%.
Screening CCNC(=O)C/C(C)=N/NC(=O)C12CC3CC(CC(C3)C1)C2 returned TrxR1 inh 25.1µM*, GLS inh -3.6%, TrxR1 substrate 3.5%, PKM2 activator -1.6%, LDHA block -3.6 and mIDH1 inhibitor 11.5%.
O=C(CC1CCCCC1)NCc1cccnc1 was read as LDHA block 10.2.
